Measured values from PubChem BioAssay (Tox21).
Values without a mark were called inactive. Inconclusive results are not listed. Entries that show only a call come without a potency. Active and inactive are the calls of the source. Unless noted, calls follow the shape of the dose curve; as a rule, active = well fitted curve in the direction sought with a large enough effect in the repeat runs; inconclusive = weak or mixed curves; inactive = flat fitted curve, though single readings scatter.

System: not listed separately
Test: qHTS assay to test for compound auto fluorescence at 535 nm (green) in HepG2 cell free culture (AID 720686)
Conditions: Cell-free medium, green autofluorescence 485/535 nm; series mostly up to 91.3 µM

SMILES	outcome	fluorescence, % of fluorescein control
O=C(O)Cc1cn(-c2ccccc2)nc1-c1ccc(Cl)cc1	inactive	–
O=C(O)c1cc(Cl)cc([N+](=O)[O-])c1Cl	inactive	–
Nc1nnc(-c2cccc(Cl)c2Cl)c(N)n1	inactive	–
CC(C(=O)O)c1ccc2c(c1)CC(=O)c1ccccc1S2 (centres undefined)	inactive	–
CC(=O)NCc1c(I)c(NC(C)=O)c(I)c(C(=O)O)c1I	inactive	–
Cc1cccc(C)c1OCC(C)N (centres undefined)	inactive	–
C[C@@H]1O[C@@H](O[C@@H]2[C@@H](O)[C@H](OCCc3ccc(O)c(O)c3)O[C@H](CO[C@@H]3O[C@H](CO)[C@@H](O)[C@H](O)[C@H]3O)[C@H]2OC(=O)/C=C/c2ccc(O)c(O)c2)[C@H](O)[C@H](O)[C@H]1O	inactive	–
CC(=O)/C=C/C1C(C)=CCC(C)C1(C)C (centres undefined)	inactive	–
Brc1ccc(-c2ccccc2)cc1	inactive	–
C=C(C)C(=O)OCCNC(C)(C)C	inactive	–
CC(=O)CCCCn1c(=O)c2c(ncn2C)n(C)c1=O	–	-0.0364% [at 18.6 µM]
FC(F)(F)c1ccccc1-n1ccnc1	inactive	–
C=Cc1ccccn1	inactive	–
CCO[Si](CCCS)(OCC)OCC	inactive	–
O=C(/N=N/C(=O)OCc1ccccc1)OCc1ccccc1	inactive	–
CC(S)C(=O)NCC(=O)O (centres undefined)	inactive	–
C#CC(C)N(C)C(=O)Nc1ccc(Cl)cc1 (centres undefined)	inactive	–
Nc1ccc([N+](=O)[O-])c(N)c1	inactive	–
CC(C)(C)NC(N)=O	inactive	–
COC(=O)C1CC(=O)C(C(=O)OC)CC1=O (centres undefined)	–	-0.0181% [at 3.72 µM]
CC1=CCC(C(C)C)=CC1	inactive	–
O=C(c1ccc(O)cc1)c1ccc(O)c(O)c1O	inactive	–
O=C1O[C@@H]2[C@@H](O)[C@H](O)O[C@@H]2[C@H]1O	inactive	–
CC(=O)c1sc(C)nc1C	inactive	–
CC(=O)Nc1ccc(S(=O)(=O)Nc2ccc([N+](=O)[O-])cc2)cc1	inactive	–

System: not listed separately
Test: qHTS assay to test for compound auto fluorescence at 460 nm (blue) in HepG2 cells (AID 720687)
Conditions: autofluorescence 405/460 nm, 1 h; series mostly up to 91.3 µM
How it was run: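 HepG2 cells in MEM with 10% FBS, attached overnight at 37 C, were exposed to compound or DMSO for 1 hr at 37 C, 5% CO2. Blue fluorescence was read at 405/460 nm, with triamterene as reference fluorophore.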

SMILES	outcome	fluorescence, % of fluorescent control
O=C(O)Cc1cn(-c2ccccc2)nc1-c1ccc(Cl)cc1	inactive	–
Nc1nnc(-c2cccc(Cl)c2Cl)c(N)n1	inactive	–
COCCOC(=O)C1=C(C)NC(C)=C(C(=O)OC(C)C)C1c1cccc([N+](=O)[O-])c1 (centres undefined)	inactive	–
CC(=O)NCc1c(I)c(NC(C)=O)c(I)c(C(=O)O)c1I	inactive	–
CC(C)NCC(O)COc1ccc(COCCOC(C)C)cc1 (centres undefined)	inactive	–
C[C@@H]1O[C@@H](O[C@@H]2[C@@H](O)[C@H](OCCc3ccc(O)c(O)c3)O[C@H](CO[C@@H]3O[C@H](CO)[C@@H](O)[C@H](O)[C@H]3O)[C@H]2OC(=O)/C=C/c2ccc(O)c(O)c2)[C@H](O)[C@H](O)[C@H]1O	inactive	–
CC(=O)/C=C/C1C(C)=CCC(C)C1(C)C (centres undefined)	inactive	–
Brc1ccc(-c2ccccc2)cc1	inactive	–
C=C(C)C(=O)OCCNC(C)(C)C	inactive	–
C=COCCOCCOCCOC=C	inactive	–
CC(=O)CCCCn1c(=O)c2c(ncn2C)n(C)c1=O	–	0.0705% [at 18.6 µM]
FC(F)(F)c1ccccc1-n1ccnc1	inactive	–
C=Cc1ccccn1	inactive	–
CC(N)C(=O)OC(C)(C)Cc1ccc(Cl)cc1 (centres undefined)	inactive	–
CCO[Si](CCCS)(OCC)OCC	inactive	–
NS(=O)(=O)c1ccc(NC(=O)CCC(=O)O)cc1	inactive	–
O=C(/N=N/C(=O)OCc1ccccc1)OCc1ccccc1	inactive	–
CC(S)C(=O)NCC(=O)O (centres undefined)	inactive	–
C#CC(C)N(C)C(=O)Nc1ccc(Cl)cc1 (centres undefined)	inactive	–
Nc1ccc([N+](=O)[O-])c(N)c1	inactive	–
CC(C)(C)NC(N)=O	inactive	–
COC(=O)C1CC(=O)C(C(=O)OC)CC1=O (centres undefined)	–	1.56% [at 3.72 µM]
Oc1cn2c(n1)Nc1ccc(Cl)c(Cl)c1C2	inactive	–
CC1=CCC(C(C)C)=CC1	inactive	–
COCCOCCOCCOCCOCCO	inactive	–
O=C(c1ccc(O)cc1)c1ccc(O)c(O)c1O	inactive	–
O=C1O[C@@H]2[C@@H](O)[C@H](O)O[C@@H]2[C@H]1O	inactive	–
CC(=O)Nc1ccc(S(=O)(=O)Nc2ccc([N+](=O)[O-])cc2)cc1	inactive	–
CCOc1cc([N+](=O)[O-])c(OCC)cc1N1CCOCC1	inactive	–

Target: Glucocorticoid receptor (Homo sapiens) (UniProt P04150)
Sequence (P04150 whole entry, looked up): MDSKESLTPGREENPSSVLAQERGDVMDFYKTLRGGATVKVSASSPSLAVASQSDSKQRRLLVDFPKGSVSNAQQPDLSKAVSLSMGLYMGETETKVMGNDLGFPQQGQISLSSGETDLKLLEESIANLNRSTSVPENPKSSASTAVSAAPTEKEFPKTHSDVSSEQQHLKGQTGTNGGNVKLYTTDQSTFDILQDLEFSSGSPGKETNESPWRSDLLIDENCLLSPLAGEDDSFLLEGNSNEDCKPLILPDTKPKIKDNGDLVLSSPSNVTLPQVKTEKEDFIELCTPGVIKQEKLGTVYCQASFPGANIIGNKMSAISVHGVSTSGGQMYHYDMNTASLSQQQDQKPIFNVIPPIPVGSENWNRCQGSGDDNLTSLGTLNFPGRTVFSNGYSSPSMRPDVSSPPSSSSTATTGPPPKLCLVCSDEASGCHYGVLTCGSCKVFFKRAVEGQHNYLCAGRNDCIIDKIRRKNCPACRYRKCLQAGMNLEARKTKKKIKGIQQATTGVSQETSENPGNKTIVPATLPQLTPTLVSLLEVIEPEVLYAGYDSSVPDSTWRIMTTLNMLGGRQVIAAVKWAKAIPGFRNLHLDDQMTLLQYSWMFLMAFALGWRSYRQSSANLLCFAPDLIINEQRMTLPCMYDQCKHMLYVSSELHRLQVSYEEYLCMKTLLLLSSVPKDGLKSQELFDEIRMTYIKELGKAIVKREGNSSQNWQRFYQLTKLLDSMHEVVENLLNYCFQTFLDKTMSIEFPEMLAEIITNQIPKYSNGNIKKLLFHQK
Test: qHTS assay to identify small molecule agonists of the glucocorticoid receptor (GR) signaling pathway (AID 720691; active = well fitted activation curve with a large enough effect in the signal ratio in the repeat runs, not every such curve was filed as active; the % refers to the signal ratio)
Conditions: GR-bla HeLa, beta-lactamase reporter ratio, 18 h; series mostly up to 62.4 µM
How it was run: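 A HeLa cervical cancer line expressing GR and a glucocorticoid response element-driven beta-lactamase gene is treated with compounds for 18 h; LiveBLAzer B/G FRET substrate is then applied and fluorescence read.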

SMILES	Potency
O=C(O)Cc1cn(-c2ccccc2)nc1-c1ccc(Cl)cc1	inactive
CCCCCCOC(=O)CC	inactive
O=C(O)c1cc(Cl)cc([N+](=O)[O-])c1Cl	inactive
CC(C(=O)O)c1ccc2c(c1)CC(=O)c1ccccc1S2 (centres undefined)	inactive
COc1ccc(-c2cc(=O)c3c(O)cc(O[C@@H]4O[C@H](CO[C@@H]5O[C@@H](C)[C@H](O)[C@@H](O)[C@H]5O)[C@@H](O)[C@H](O)[C@H]4O)cc3o2)cc1O	inactive
CC(C)NCC(O)COc1ccc(COCCOC(C)C)cc1 (centres undefined)	inactive
C[C@@H]1O[C@@H](O[C@@H]2[C@@H](O)[C@H](OCCc3ccc(O)c(O)c3)O[C@H](CO[C@@H]3O[C@H](CO)[C@@H](O)[C@H](O)[C@H]3O)[C@H]2OC(=O)/C=C/c2ccc(O)c(O)c2)[C@H](O)[C@H](O)[C@H]1O	inactive
CC(=O)/C=C/C1C(C)=CCC(C)C1(C)C (centres undefined)	inactive
Brc1ccc(-c2ccccc2)cc1	inactive
C=C(C)C(=O)OCCNC(C)(C)C	inactive
C=COCCOCCOCCOC=C	inactive
CC(=O)CCCCn1c(=O)c2c(ncn2C)n(C)c1=O	inactive
FC(F)(F)c1ccccc1-n1ccnc1	inactive
C=Cc1ccccn1	inactive
CCO[Si](CCCS)(OCC)OCC	inactive
NS(=O)(=O)c1ccc(NC(=O)CCC(=O)O)cc1	inactive
Nc1ccc([N+](=O)[O-])c(N)c1	inactive
CC(C)(C)NC(N)=O	inactive
Oc1cn2c(n1)Nc1ccc(Cl)c(Cl)c1C2	inactive
COCCOCCOCCOCCOCCO	inactive
O=C(c1ccc(O)cc1)c1ccc(O)c(O)c1O	inactive
O=C1O[C@@H]2[C@@H](O)[C@H](O)O[C@@H]2[C@H]1O	inactive
CC(=O)c1sc(C)nc1C	inactive
CC(=O)Nc1ccc(S(=O)(=O)Nc2ccc([N+](=O)[O-])cc2)cc1	inactive
CCOc1cc([N+](=O)[O-])c(OCC)cc1N1CCOCC1	inactive
